# Laboratory results taken from ChEMBL document CHEMBL1961873, “Compounds: GSK PKIS; Assays: Nanosyn kinase panel” (2012).
# Experiments:
# [1] = target: Tyrosine-protein kinase Fer (Homo sapiens) (UniProt P16591); conditions: at 1 µM
# [2] = target: Tyrosine-protein kinase Fes/Fps (Homo sapiens) (UniProt P07332); conditions: at 0.1 µM
# [3] = target: Tyrosine-protein kinase Fes/Fps (Homo sapiens) (UniProt P07332); conditions: at 1 µM
# [4] = target: Fibroblast growth factor receptor 1 (Homo sapiens) (UniProt P11362); conditions: at 0.1 µM
# [5] = target: Fibroblast growth factor receptor 1 (Homo sapiens) (UniProt P11362); conditions: at 1 µM
# [6] = target: Fibroblast growth factor receptor 2 (Homo sapiens) (UniProt P21802); conditions: at 0.1 µM
# [7] = target: Fibroblast growth factor receptor 2 (Homo sapiens) (UniProt P21802); conditions: at 1 µM
# [8] = target: Fibroblast growth factor receptor 3 (Homo sapiens) (UniProt P22607); conditions: at 0.1 µM
# Chain of Fibroblast growth factor receptor 3 (Homo sapiens) (P22607 23-806 limits assumed): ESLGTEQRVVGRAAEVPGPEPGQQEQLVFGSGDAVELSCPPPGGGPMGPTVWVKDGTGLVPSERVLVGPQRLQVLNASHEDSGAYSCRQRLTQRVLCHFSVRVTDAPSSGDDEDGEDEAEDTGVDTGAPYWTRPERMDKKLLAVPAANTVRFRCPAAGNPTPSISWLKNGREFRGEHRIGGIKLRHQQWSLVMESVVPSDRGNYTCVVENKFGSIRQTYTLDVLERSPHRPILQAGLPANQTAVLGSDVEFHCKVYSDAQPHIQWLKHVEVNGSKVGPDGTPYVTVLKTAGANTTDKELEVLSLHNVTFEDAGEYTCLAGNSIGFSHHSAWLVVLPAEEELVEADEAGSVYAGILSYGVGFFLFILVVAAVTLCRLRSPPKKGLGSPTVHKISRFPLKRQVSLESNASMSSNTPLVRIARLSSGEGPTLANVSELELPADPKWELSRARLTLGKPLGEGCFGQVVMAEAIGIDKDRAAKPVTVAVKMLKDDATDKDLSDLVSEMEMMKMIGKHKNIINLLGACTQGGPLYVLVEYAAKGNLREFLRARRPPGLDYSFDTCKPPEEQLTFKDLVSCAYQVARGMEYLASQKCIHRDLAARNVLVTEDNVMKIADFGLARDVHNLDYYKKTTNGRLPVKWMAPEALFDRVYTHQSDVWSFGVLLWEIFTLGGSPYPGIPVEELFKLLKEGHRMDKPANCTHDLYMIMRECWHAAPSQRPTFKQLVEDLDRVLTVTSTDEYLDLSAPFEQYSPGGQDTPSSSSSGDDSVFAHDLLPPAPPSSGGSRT
# [9] = target: Fibroblast growth factor receptor 3 (Homo sapiens) (UniProt P22607); conditions: at 1 µM
# [10] = target: Fibroblast growth factor receptor 4 (Homo sapiens) (UniProt P22455); conditions: at 0.1 µM
# Chain of Fibroblast growth factor receptor 4 (Homo sapiens) (P22455 22-802 limits assumed): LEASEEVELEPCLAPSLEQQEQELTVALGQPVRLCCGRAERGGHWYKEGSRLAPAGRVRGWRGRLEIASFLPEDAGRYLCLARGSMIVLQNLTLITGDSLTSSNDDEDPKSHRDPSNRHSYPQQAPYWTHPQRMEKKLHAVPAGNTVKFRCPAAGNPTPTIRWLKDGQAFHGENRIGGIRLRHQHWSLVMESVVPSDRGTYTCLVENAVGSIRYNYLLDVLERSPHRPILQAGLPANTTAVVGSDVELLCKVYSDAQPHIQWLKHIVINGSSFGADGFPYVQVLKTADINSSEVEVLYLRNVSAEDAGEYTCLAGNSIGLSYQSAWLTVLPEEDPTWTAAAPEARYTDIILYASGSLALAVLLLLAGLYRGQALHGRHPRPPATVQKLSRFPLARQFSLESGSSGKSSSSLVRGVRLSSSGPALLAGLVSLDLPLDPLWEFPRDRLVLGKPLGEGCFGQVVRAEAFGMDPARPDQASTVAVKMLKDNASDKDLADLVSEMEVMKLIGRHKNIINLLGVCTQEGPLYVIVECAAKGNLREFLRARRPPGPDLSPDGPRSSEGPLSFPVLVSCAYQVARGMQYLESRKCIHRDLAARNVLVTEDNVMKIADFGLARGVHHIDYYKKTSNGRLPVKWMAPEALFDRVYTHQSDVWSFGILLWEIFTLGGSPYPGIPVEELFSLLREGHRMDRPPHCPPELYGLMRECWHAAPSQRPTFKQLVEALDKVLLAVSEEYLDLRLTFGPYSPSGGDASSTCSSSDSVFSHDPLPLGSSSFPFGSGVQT
# [11] = target: Fibroblast growth factor receptor 4 (Homo sapiens) (UniProt P22455); conditions: at 1 µM
# [12] = target: Tyrosine-protein kinase Fgr (Homo sapiens) (UniProt P09769); conditions: at 0.1 µM
# Chain of Tyrosine-protein kinase Fgr (Homo sapiens) (P09769 2-529 limits assumed): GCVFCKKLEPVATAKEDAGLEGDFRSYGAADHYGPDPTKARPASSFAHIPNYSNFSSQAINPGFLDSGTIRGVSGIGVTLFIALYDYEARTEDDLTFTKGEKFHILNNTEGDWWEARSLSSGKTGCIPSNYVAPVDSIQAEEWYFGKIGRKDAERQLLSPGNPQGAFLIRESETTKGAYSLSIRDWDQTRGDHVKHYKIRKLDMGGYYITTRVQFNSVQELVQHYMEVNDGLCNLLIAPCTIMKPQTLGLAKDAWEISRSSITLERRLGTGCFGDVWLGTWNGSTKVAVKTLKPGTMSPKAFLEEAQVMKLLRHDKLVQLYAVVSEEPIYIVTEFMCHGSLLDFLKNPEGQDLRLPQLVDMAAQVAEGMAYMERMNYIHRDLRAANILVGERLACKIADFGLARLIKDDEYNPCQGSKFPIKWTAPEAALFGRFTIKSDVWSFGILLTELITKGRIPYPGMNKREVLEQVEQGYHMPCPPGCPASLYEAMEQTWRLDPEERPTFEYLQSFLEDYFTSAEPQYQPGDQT
# [13] = target: Tyrosine-protein kinase Fgr (Homo sapiens) (UniProt P09769); conditions: at 1 µM
# [14] = target: Vascular endothelial growth factor receptor 1 (Homo sapiens) (UniProt P17948); conditions: at 0.1 µM
# [15] = target: Vascular endothelial growth factor receptor 1 (Homo sapiens) (UniProt P17948); conditions: at 1 µM
# [16] = target: Receptor-type tyrosine-protein kinase FLT3 (Homo sapiens) (UniProt P36888); conditions: at 0.1 µM
# [17] = target: Receptor-type tyrosine-protein kinase FLT3 (Homo sapiens) (UniProt P36888); conditions: at 1 µM
# [18] = test system: T1, Receptor-type tyrosine-protein kinase FLT3 (Homo sapiens), P36888 [D835Y]; conditions: at 0.1 µM
# T1 sequence (whole entry): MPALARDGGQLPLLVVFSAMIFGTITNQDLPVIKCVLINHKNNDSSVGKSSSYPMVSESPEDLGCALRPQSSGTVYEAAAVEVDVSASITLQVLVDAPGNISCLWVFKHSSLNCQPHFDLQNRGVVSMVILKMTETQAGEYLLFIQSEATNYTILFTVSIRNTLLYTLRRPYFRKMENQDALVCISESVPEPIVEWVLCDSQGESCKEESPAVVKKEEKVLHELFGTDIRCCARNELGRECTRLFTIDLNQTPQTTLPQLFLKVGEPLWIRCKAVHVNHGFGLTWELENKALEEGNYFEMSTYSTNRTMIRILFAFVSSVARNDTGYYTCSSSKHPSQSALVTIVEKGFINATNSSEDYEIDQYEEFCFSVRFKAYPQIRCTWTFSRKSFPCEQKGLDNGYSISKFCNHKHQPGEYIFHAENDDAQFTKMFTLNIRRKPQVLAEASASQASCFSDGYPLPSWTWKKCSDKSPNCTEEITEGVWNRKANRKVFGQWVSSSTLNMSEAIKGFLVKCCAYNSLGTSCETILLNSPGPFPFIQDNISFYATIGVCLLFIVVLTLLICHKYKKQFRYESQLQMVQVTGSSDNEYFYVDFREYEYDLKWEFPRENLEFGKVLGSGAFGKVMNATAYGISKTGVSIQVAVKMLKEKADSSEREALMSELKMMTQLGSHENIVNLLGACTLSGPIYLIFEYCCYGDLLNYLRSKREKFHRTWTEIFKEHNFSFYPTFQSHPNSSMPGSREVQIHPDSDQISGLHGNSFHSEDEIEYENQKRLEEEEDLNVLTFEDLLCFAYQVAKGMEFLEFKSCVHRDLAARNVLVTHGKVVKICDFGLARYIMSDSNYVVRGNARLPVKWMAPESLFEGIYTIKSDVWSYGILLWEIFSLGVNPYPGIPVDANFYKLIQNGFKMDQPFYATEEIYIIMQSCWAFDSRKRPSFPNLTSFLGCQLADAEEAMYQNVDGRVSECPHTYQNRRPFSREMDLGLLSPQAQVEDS
# [19] = target: Non-receptor tyrosine-protein kinase TYK2 (Homo sapiens) (UniProt P29597); conditions: at 1 µM;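 further: values are mean percent inhibition of TYK2 kinase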
# Chain of Non-receptor tyrosine-protein kinase TYK2 (Homo sapiens) (P29597 whole entry): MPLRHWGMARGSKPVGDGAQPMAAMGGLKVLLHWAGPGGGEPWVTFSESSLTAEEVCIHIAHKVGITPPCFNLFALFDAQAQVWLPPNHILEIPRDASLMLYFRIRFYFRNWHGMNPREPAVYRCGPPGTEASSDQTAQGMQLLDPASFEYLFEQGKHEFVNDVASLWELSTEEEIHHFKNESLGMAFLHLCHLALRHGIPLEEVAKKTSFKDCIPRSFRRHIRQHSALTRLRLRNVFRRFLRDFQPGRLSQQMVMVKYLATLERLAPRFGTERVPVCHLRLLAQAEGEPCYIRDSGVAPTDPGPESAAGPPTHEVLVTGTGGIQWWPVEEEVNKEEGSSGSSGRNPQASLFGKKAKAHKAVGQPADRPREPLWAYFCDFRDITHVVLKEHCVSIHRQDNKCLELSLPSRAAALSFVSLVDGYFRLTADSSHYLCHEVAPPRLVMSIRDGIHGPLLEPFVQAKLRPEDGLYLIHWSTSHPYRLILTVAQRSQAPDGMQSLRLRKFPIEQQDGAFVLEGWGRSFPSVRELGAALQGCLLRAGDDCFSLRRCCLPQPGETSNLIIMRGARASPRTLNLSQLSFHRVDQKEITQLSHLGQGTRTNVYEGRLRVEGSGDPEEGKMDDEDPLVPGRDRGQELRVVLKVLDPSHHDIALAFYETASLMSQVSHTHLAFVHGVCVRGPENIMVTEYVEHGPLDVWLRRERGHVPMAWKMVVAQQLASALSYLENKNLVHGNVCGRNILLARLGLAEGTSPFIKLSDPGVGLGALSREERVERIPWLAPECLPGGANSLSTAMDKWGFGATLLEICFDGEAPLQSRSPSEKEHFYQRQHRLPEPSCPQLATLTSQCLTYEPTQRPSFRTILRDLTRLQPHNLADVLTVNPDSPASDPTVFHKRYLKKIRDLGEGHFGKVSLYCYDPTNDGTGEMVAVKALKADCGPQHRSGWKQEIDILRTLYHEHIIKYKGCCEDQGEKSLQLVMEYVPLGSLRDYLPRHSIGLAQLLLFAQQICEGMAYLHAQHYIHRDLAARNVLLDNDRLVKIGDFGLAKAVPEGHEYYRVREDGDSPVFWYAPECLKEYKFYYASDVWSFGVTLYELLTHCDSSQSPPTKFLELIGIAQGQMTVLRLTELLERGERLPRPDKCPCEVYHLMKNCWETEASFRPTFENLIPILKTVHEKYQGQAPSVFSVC
# [20] = target: T2, Tyrosine-protein kinase receptor TYRO3 (Homo sapiens) (UniProt Q06418); conditions: at 0.1 µM;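 further: reported percentages are averaged inhibition values of TYRO3 kinase activity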
# T2 sequence (whole entry): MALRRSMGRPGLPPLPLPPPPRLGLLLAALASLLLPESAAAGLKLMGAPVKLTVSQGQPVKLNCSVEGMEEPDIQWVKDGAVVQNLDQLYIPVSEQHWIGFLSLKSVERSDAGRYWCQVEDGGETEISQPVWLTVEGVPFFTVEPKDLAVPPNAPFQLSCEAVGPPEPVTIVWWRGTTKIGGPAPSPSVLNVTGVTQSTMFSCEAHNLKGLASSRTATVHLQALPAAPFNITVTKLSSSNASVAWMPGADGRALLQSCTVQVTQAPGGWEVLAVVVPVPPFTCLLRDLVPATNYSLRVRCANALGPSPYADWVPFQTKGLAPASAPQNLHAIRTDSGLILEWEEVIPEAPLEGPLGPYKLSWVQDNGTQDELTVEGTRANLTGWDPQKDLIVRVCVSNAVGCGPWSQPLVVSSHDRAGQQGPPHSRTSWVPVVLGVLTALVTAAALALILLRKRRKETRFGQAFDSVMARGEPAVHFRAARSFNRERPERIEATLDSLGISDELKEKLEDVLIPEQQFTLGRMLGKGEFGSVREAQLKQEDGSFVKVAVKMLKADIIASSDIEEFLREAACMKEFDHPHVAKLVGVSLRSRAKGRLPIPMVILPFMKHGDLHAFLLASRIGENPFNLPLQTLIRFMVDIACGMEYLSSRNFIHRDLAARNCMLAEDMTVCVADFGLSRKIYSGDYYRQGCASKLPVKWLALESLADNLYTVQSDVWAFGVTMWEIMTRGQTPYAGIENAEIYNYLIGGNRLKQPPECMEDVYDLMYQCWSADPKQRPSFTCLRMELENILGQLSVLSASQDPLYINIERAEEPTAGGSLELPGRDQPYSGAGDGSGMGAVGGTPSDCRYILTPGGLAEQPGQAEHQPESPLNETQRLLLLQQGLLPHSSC
# Chain of Tyrosine-protein kinase Fes/Fps (Homo sapiens) (P07332 whole entry): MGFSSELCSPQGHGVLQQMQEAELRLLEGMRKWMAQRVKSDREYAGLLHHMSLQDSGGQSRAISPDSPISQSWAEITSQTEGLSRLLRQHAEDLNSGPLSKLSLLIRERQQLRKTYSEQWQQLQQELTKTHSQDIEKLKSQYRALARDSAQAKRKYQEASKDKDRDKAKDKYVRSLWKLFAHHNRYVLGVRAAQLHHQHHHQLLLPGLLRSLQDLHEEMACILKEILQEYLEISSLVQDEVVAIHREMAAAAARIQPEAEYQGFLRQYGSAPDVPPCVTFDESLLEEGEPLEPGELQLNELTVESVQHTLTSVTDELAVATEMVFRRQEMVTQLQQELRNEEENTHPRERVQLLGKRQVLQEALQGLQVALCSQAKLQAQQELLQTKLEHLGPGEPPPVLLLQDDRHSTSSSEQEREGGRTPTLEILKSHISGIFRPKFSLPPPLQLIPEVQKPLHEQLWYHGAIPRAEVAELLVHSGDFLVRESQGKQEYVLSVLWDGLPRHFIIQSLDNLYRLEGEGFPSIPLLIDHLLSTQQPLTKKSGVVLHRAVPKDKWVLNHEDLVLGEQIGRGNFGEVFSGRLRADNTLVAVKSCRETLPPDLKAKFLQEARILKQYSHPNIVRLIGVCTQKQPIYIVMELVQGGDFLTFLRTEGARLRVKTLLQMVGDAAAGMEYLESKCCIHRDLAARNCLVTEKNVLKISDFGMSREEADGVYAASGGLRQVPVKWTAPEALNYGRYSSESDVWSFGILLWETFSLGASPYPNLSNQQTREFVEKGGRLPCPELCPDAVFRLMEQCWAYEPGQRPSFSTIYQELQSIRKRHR
# Chain of Tyrosine-protein kinase Fer (Homo sapiens) (P16591 whole entry, looked up): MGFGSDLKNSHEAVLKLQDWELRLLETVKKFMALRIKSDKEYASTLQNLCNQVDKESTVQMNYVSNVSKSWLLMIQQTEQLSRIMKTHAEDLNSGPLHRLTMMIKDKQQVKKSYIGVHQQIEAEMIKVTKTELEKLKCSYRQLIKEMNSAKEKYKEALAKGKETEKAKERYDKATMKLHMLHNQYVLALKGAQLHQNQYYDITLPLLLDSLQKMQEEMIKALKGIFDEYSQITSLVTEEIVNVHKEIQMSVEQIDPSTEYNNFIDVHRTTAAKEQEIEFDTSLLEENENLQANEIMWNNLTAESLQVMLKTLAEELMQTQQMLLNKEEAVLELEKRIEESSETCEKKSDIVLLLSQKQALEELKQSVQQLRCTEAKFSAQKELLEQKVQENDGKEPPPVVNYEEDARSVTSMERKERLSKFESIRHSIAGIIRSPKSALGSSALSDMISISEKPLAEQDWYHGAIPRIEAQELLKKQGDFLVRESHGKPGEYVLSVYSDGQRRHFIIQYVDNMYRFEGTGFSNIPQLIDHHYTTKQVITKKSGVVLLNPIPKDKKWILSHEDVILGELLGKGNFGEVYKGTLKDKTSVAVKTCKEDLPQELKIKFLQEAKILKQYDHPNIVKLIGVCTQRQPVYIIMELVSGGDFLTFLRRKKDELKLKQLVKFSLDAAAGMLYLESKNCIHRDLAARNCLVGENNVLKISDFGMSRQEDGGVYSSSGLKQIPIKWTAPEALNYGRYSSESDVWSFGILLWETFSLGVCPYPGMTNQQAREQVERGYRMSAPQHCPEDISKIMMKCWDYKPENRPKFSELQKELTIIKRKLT
Structure (SMILES),inhibition [1] [%],inhibition [2] [%],inhibition [3] [%],inhibition [4] [%],inhibition [5] [%],inhibition [6] [%],inhibition [7] [%],inhibition [8] [%],inhibition [9] [%],inhibition [10] [%],inhibition [11] [%],inhibition [12] [%],inhibition [13] [%],inhibition [14] [%],inhibition [15] [%],inhibition [16] [%],inhibition [17] [%],inhibition [18] [%],inhibition [19] [%],inhibition [20] [%]
c1cc(-c2cnn3nc(N4CCOCC4)ccc23)nc(NC2CC2)n1,1.58,3.42,4.53,8.29,9.37,4.74,11.4,6.59,10.9,1.73,1.73,3.22,8.79,3.82,8.82,4.34,17.2,7.24,-4.59,-0.77
c1ccc(-c2nc3n(c2-c2ccc4c(c2)OCO4)CCC3)nc1,1.9,0.9,-0.41,0.69,2.51,-0.68,1.92,4.46,1.25,-1.29,1.32,-0.63,0.17,1.18,0.86,1.13,0.36,-1.36,-1.07,0.75
CCn1c(-c2nonc2N)nc2ccccc21,8.61,3.26,2.57,2.08,2.29,0.75,4.22,2.45,2.35,0.05,-0.03,2.86,4.31,2.69,0.59,0.25,0.31,3.23,-0.21,1.05
O=C(Nc1n[nH]c2cc(-c3ccc(F)cc3)ccc12)C1CC1,1.55,1.98,2.43,3.72,5.84,1.37,3.08,4.83,3.2,-1.21,1.06,1.35,9.07,-0.63,0.79,1.99,3.69,-0.06,-3.58,4
COC(=O)c1sc(-n2cnc3cc(OC)c(OC)cc32)cc1OCc1ccccc1C(F)(F)F,4.19,3.47,3.74,3.22,12.9,3.5,23,6.13,13.9,-3.87,1.85,3.32,17.2,1.32,9.57,2.55,8.27,-4.92,-3.12,2.58
Clc1ccc(-c2nn3ncccc3c2-c2ccnc(Nc3ccccc3)n2)cc1,4.34,0.87,1.62,-0.82,7.85,0.58,10.3,4.85,6,1.52,1.94,25.1,70.2,4.39,14.6,0.8,4.19,-2.63,-0.64,1.14
CC(=O)NCc1cccc(C#Cc2cncnc2Nc2ccc(OCc3cccc(F)c3)c(Cl)c2)c1,0.86,0.32,0.52,-0.81,-0.46,-2.84,-0.08,0.88,0.49,0.41,-0.23,-0.22,4.83,-0.55,0.27,0.26,-1.41,-0.58,2.95,1.2
Cc1cccc(Nc2ncc(-c3ccccc3)o2)c1,7.96,1.97,3.44,5.23,3.22,6.15,6.52,6.68,4.17,2.94,1.36,2.72,9.59,1.05,11,39.8,81,-4.74,-4.11,1.56
COc1cccc(-c2c[nH]c3c(N/N=C/c4ccncc4)ncnc23)c1,8.57,1.82,2.81,0.74,6.34,1.79,9.49,4.63,8.05,4.93,2.46,14.2,54.2,2.08,18.4,6.9,39,16.4,10.5,7.3
CN(C)CCOc1ccc(-c2nc(-c3ccncc3)c(-c3ccc4c(c3)CC/C4=N\O)[nH]2)cc1,5.81,2.16,2.53,6.05,2.14,4.67,4.48,5.89,4.69,0.23,0.44,2.2,5.88,2.37,2.95,2.67,2.62,1.65,-5.49,3.44
COc1ccc2c(-c3ccnc(Nc4cccc(OC(F)(F)F)c4)n3)cnn2n1,16.5,3.41,8.88,1.54,0.82,11.6,6.91,5.66,6.19,1.76,0.68,5.29,7.16,1.57,7.39,3.4,14.3,3.59,-2.09,4.51
COc1ccc(-c2nn3ncccc3c2-c2ccnc(Nc3ccc4c(c3)OCCO4)n2)cc1,11.8,4.35,7.51,-2.89,11.2,3.13,22.1,3.94,12.6,1.59,1.91,47.9,79.8,4.09,26.8,-1.66,-0.57,-7.3,-1.85,-0.58
COc1cccc(-n2ncc3c(N/N=C/c4ccc(F)cc4)ncnc32)c1,4.95,2.58,3.42,2.86,-0.23,6.26,8.02,6.59,6.78,-0.12,2.78,11.4,29.7,2.07,3.41,3.58,7.87,0.24,-1.74,5
